Measurements reported in paper PMC5540273 (PLoS ONE, 2017).

Experiments:
Conditions in all cases: concentration: 1 μM, replicates: in singlicate; n = 1
ASK2 = tested on: T1, ASK2
T1 construct: gene MAP3K6

AURKA = tested on: AURKA
AURKB = tested on: AURKB
AURKC = tested on: AURKC
AXL = tested on: AXL
BIKE = tested on: T2, BIKE
T2 construct: gene BMP2K

BLK = tested on: BLK
BMPR1A = tested on: BMPR1A
BMPR1B = tested on: BMPR1B
BMPR2 = tested on: BMPR2
BMX = tested on: BMX
BRAF = tested on: BRAF
BRK = tested on: T3, BRK
T3 construct: gene PTK6

BRSK1 = tested on: BRSK1
BRSK2 = tested on: BRSK2
BTK = tested on: BTK
BUB1 = tested on: BUB1
CAMK1B = tested on: CAMK1B
CAMK1D = tested on: CAMK1D
CAMK1G = tested on: CAMK1G
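Further: KINOMEscan kinase panel screen.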

SMILES	%Inh (ASK2) [%]	%Inh (AURKA) [%]	%Inh (AURKB) [%]	%Inh (AURKC) [%]	%Inh (AXL) [%]	%Inh (BIKE) [%]	%Inh (BLK) [%]	%Inh (BMPR1A) [%]	%Inh (BMPR1B) [%]	%Inh (BMPR2) [%]	%Inh (BMX) [%]	%Inh (BRAF) [%]	%Inh (BRK) [%]	%Inh (BRSK1) [%]	%Inh (BRSK2) [%]	%Inh (BTK) [%]	%Inh (BUB1) [%]	%Inh (CAMK1B) [%]	%Inh (CAMK1D) [%]	%Inh (CAMK1G) [%]
Cc1cccc(Nc2nc(N[C@H]3CCCC[C@H]3N)ncc2C(N)=O)c1.Cl [GSK986310]	6	0	24	62	59	50	67	12	0	28	13	0	20	16	13	0	89	91.4	61	23
O=C(Nc1c(F)cccc1F)c1cc(C(=O)c2ccccc2F)c[nH]1 [GSK1326180]	0	0	0	0	24	0	0	6	0	1	18	0	11	0	0	0	31	33	13	6
Cc1ccc(Nc2ccnc(Nc3ccc(C)c(F)c3)n2)cc1O.Cl [GW582868]	0	0	0	19	32	29	51	7	30	7	12	50	50	0	0	0	44	34	0	0
O=C(Nc1n[nH]c2nc(-c3ccccc3O)ccc12)C1CC1 [SB-711880]	34	31	81	6	18	41	0	0	0	8	0	0	0	38	19	0	2	9	4	0
CN(C)c1ncnc2nc[nH]c12 [SKF-31736]	0	12	54	0	0	0	0	0	7	46	0	9	0	0	0	0	40	0	0	8
Cc1ccc(O)cc1Nc1ccnc2ccc(C(C)(C)C)cc12 [GW856805]	32	30	36	24	42	9	95.1	16	79	33	19	63	91.4	5	20	0	30	29	28	0
CC(C)NCC(Cc1ccccc1)NC(=O)c1cc(Br)c(-c2ccnc3[nH]ccc23)s1.Cl.Cl (stereo not drawn) [GSK1383281]	11	95.1	93.8	91.7	74	79	0	0	0	8	5	0	0	0	0	0	43	29	27	0
Cn1cc(-c2cnc(N)c3c(-c4ccc5c(c4)CCN5C(=O)Cc4ccccc4)csc23)cn1 [GSK2593074]	17	24	97.8	92.2	95.9	0	93	1	6	6	57	0	92.2	0	7	0	0	0	11	0
CC(C)c1nc(-c2ccc(F)c(NS(=O)(=O)c3c(F)cccc3F)c2)c(-c2ccnc(Nc3ccc(N4CCOCC4)nc3)n2)s1 [GSK1804250]	25	11	29	88	82	44	99.5	40	99.7	1	90	99.9	94.8	14	0	90	92.7	31	26	4
Cl.O=C(Nc1ccc(Oc2ccc3[nH]c(NC(=O)c4ccco4)nc3c2)cc1)Nc1cc(C(F)(F)F)ccc1F [GW683134]	0	0	92.6	50	96	15	54	0	0	0	1	69	0	0	0	0	30	29	0	0
CNc1nccc(-c2ccc3c(N)n[nH]c3c2)n1 [GSK2206003]	0	8	0	46	0	94.1	54	7	71	6	2	0	10	22	15	3	71	0	28	22
O=C(Nc1n[nH]c2nc(-c3ccccc3)ccc12)C1CC1 [SB-708999]	32	22	15	8	0	40	0	0	6	10	9	4	0	54	37	40	0	35	0	79
COc1cccc(-c2nc(-c3ccccc3)[nH]c2-c2ccncc2)c1 [SB-610250]	11	0	39	0	15	0	60	0	0	0	0	74	16	0	0	0	95.6	0	5	0
CC(=O)Nc1cn2nc(Oc3cccc(NC(=O)c4cccc(C(F)(F)F)c4)c3)ccc2n1	0	0	60	74	51	18	98.2	10	0	0	25	99.7	92.1	0	0	4	0	0	24	0
N#CC1(c2cccc(C(=O)Nc3cccc(Oc4ccc5nc(NC(=O)C6CC6)sc5n4)c3)c2)CC1	3	0	57	48	62	1	95.2	0	0	0	0	99.9	18	13	0	6	0	0	2	0
COc1ccc(C2=C(Nc3cccc(O)c3)C(=O)NC2=O)cc1 [SB-390766]	7	13	33	0	35	0	0	0	0	24	0	6	21	7	49	0	50	73	27	26
Nc1ncc(-c2cn[nH]c2)c2scc(-c3ccc4c(c3)CCN4C(=O)Cc3ccccc3)c12 [GSK2593067]	21	13	98.6	87	98.8	67	96	0	0	0	31	0	96.1	0	0	0	11	0	11	19
O=C(Nc1n[nH]c2cc(-c3cccs3)ccc12)C1CC1 [SB-731284]	39	42	51	42	0	84	0	2	35	24	11	68	0	54	30	54	0	0	6	0
